These results are taken from ChEMBL document CHEMBL3433997, “St. Jude Leishmania screening dataset” (2016).

Holding throughout (assay type): functional
The target in test [1] is Solute carrier family 2, facilitated glucose transporter member 1 (Homo sapiens) (UniProt P11166). Put plainly: ST_JUDE_LEISH: Cytotoxicity at 2uM final concentration against transgenic Leishmania Mexicana promastigotes LmGLUT1 that are glucose transport deficient and complemented with the human glucose transporter GLUT1. Activity is measured by DNA content using SYBR green in vitro.

Test [2] concerns the target Hexose transporter 1 (Plasmodium falciparum) (UniProt O97467). Put plainly: ST_JUDE_LEISH: Cytotoxicity at 2uM final concentration against transgenic Leishmania Mexicana promastigotes LmPfHT that are glucose transport deficient and complemented with the Plasmodium falciparum hexose transporter. Activity is measured by DNA content using SYBR green in vitro.
The target in test [3] is Glucose transporter (Leishmania mexicana) (UniProt O61059). Put plainly: ST_JUDE_LEISH: Cytotoxicity at 2uM final concentration against transgenic Leishmania Mexicana promastigotes LmGT2 that are glucose transport deficient and complemented with the L. Mexicana glucose transporter 2. Activity is measured by DNA content using SYBR green in vitro.

The structures appear in SMILES notation.

Sequence of Solute carrier family 2, facilitated glucose transporter member 1 (Homo sapiens) (P11166 whole entry): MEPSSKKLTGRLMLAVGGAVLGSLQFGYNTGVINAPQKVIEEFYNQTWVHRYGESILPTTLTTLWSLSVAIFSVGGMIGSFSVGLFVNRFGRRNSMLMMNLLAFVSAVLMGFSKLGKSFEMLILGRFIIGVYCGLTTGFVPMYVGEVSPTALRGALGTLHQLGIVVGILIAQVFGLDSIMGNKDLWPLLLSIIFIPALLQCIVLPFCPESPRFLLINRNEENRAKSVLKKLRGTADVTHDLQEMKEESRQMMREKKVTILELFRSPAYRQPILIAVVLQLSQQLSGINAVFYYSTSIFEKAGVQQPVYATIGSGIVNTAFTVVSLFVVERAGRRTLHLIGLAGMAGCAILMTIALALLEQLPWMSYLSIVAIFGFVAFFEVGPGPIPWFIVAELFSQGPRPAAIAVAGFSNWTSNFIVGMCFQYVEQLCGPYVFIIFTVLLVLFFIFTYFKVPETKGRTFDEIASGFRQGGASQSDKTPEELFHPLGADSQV

On to `Cc1cccc2nc(-c3cccc(-c4ccc(CN5CCCC5CN)cc4)c3)[nH]c12` (stereo not given), for which the inhibition was 1.85% in test [1], 0.15% in test [2] and 0.68% in test [3].
For `CC(=O)Nc1ccc2[nH]cc(C3CCN(CCC4CCN(C(=O)/C=C/c5ccc(Cl)c(Cl)c5)CC4)CC3)c2n1`, in that order: 0.57%, 0.67% and -1.33%.
On the same counts, the results for `CC(C)(C)C1CCC(C(=O)c2ccc3ccccc3c2O)CC1` (stereo not given) are 1.28%, -0.87% and 0.57%.
As to `O=C(Nc1ccc(Cl)cc1Cl)N[C@H]1CCN(CCCCCNC(=O)C2CC2c2ccc(Cl)c(Cl)c2)C1` (stereo not given in full), the inhibition in test [1] was determined as 3.75%; in test [2] it was 4.63%; in test [3] it was 4.05%.
On the same counts, the results for `OC1CCCN(Cc2ccc(-c3ccc(-c4nc5ccccc5[nH]4)cc3)cc2)C1` (stereo not given) are 8.52%, 7.95% and 5.37%.
On the same counts, the results for `Cc1cc(NC(=O)NCCN2CCC(NC(=O)c3ccc(F)cc3)CC2)c2ccccc2n1` are -0.27%, -0.3% and -3.5%.
For `COc1cc2c(cc1COc1ccccc1)CCN1Cc3cc(OC)c(OC)cc3CC21` (stereo not given), in that order: 1.91%, 0.8% and -6.12%.
Turning to `COc1cc(Nc2nccc(N3CCC(NC(=O)Nc4cccc(C(C)=O)c4)C3)n2)cc(OC)c1OC` (stereo not given), the inhibition is 2.52% in test [1], 2.96% in test [2] and 3.92% in test [3].
As for `O=C(/C=C/c1ccc(Cl)c(Cl)c1)NCCCCCN1CCC(NC(=O)Nc2ccc([N+](=O)[O-])cc2)CC1`, the inhibition is -0.34% in test [1], 1.11% in test [2] and -0.43% in test [3].
On to `C=CCN(C(=O)c1ccc(Cl)c([N+](=O)[O-])c1)c1nc(-c2ccccc2)cs1`, for which the results for the inhibition in test [1], in test [2] and in test [3] were 10.6%, 9.45% and 7.89%, respectively.
For `O=C(NCCCCN1CCC(c2ccc3c(c2OCc2ccncc2)CCCC3)CC1)c1ccc(-c2ccc(C(F)(F)F)cc2)cc1`, in that order: 1.51%, 1.48% and 0.42%.
For `CC(=O)Nc1ccc(C(=O)Nc2cccc(-c3cccc(-c4nc5ccccc5[nH]4)c3)c2)cn1`, in that order: 2.35%, -0.22% and 1.34%.
On the same counts, the results for `CCC(C)c1ccc(NC(=O)Nc2ccc(Cn3ncc(N4CCCNCC4)c(Cl)c3=O)cc2)cc1` (stereo not given) are 3.78%, 4.71% and -0.01%.
Turning to `CN1CCN(CCCN(Cc2csc(-c3ccc(CNCc4ccccc4)cc3)n2)C(=O)Nc2ccc3ccccc3c2)CC1`, the inhibition in test [1] was found to be 2.94%; in test [2], 4.46%; in test [3] it was 0.42%.
On the same counts, the results for `COc1cc2c(cc1S(=O)(=O)c1ccc(NC(=O)c3cccc(C(F)(F)F)c3)cc1)CCN(C)CC2` are 1.16%, 0.62% and 1.88%.
As to `Cc1ccccc1CNc1noc(-c2sccc2Br)n1`, the inhibition in test [1] was -2.66%; in test [2], -1.49%; in test [3], -1.5%.
For `Cc1ccc(C2(CN3CCC(NC(=O)c4n[nH]cc4Cl)CC3)CCCCC2)cc1`, in that order: -1.34%, 0.31% and -0.37%.
For `CC(C)(C)c1cc([N+](=O)[O-])cc(C(=O)Nc2ccccc2C(F)(F)F)c1O`, in that order: 0.47%, -0.82% and -1.86%.
On the same counts, the results for `CC(=O)c1ccc(N2CCN(C(=O)Nc3ccc(Cl)cc3)CC2)cc1` are 9.4%, 7.37% and 8.94%.
In the case of `O=C(Nc1cccc(OCCN2CCCC2)c1)Nc1ccc(Cl)c(Cl)c1`, the inhibition is 1.92% in test [1], 2.15% in test [2] and 4.58% in test [3].
For the molecule `CC(C)(C)c1ccc(CN2CCC(CNC(=O)c3cc(-c4ccccc4F)cs3)C2)cc1` (stereo not given), the results for the inhibition in test [1], in test [2] and in test [3] were -1.08%, -2.3% and 0.9%, respectively.
For `CC(C)CNCc1cccc(-c2ccc(CNc3ccc(C(=O)c4ccccc4)cc3)cc2)c1`, in that order: 1.27%, 0.62% and -1.03%.
On the same counts, the results for `CC(Cc1ccc(CNC(=O)c2ccc(CC(C)NCCc3cccc(Cl)c3)cc2)cc1)NCCc1cccc(Cl)c1` (stereo not given) are 1.09%, 8.32% and 2.1%.
As for `CC(=O)Nc1ccc(OCCCN(Cc2ccccc2C(F)(F)F)c2ccc(C(F)(F)F)c(C#N)c2)c(Cl)c1`, the inhibition came out at 6.79% in test [1], 5.68% in test [2] and 1.94% in test [3].
For `Cc1cc(C(=O)N(Cc2ccc(-c3ccc(CNCCc4ccc(S(C)(=O)=O)cc4)cn3)cc2)C(C)CN(C)C)ccc1[N+](=O)[O-]` (stereo not given), in that order: 7.26%, 5.46% and 6.55%.
As to `Cc1ccc2nc(C)n(C3CCN(C(=O)Cc4ccc(F)c(F)c4)CC3)c2c1`, the values for the inhibition in test [1], in test [2] and in test [3] were 2.56%, 2% and 2.78%, respectively.
Take `CC1(C)NC(N)=NC(=N)N1OCCCOc1c(Cl)cc(Cl)cc1Cl`: the inhibition in test [1] was -1.14%; in test [2], 0.14%; in test [3] it was -2.41%.
On the same counts, the results for `Cc1nc(N)nc(N)c1OCc1cccc2c1ccc1ccccc12` are 3.53%, 6.28% and 2.84%.
On the same counts, the results for `CN1CCc2ccc(NC(=O)Nc3cccc([N+](=O)[O-])c3)cc2C1` are 1.58%, 0.7% and 1.63%.
On the same counts, the results for `CCCCCN1CCC(CNS(=O)(=O)c2ccc(C(=O)Nc3cccc(C(F)(F)F)c3)cc2)CC1` are 0.47%, 0.02% and -0.33%.
In the case of `O=C(NCCCCN1CCN(c2cccc3c2CCCC3)CC1)c1ccc(NC(=O)c2ccc(Cl)cc2)cc1`, the inhibition in test [1] worked out at 3.35%; in test [2], 1.45%; in test [3] it was 1.92%.
For `Cc1ccc(C(=O)c2oc3ccc4c(C)cc(=O)oc4c3c2C)cc1`, in that order: -0.73%, -0.13% and 0.22%.
On the same counts, the results for `CCCCCCC(C)c1cc(OCCN(CC)CC)c2c(c1)OC(C)(C)C=C2c1ccncc1` (stereo not given) are -0.93%, 0.33% and -1.02%.
On the same counts, the results for `CCC(=O)Oc1ccc(NC(=O)c2cccc(OC)c2)cc1` are 1.64%, 1.17% and 1.69%.
As to `CC(=O)Nc1cc(C(=O)Nc2cccc(-c3cccc(-c4nc5cc(C(F)(F)F)ccc5[nH]4)c3)c2)ccc1C`, the inhibition stood at 7.57% in test [1], 6.52% in test [2] and 1.84% in test [3].
